A short description of this test: qHTS to identify inhibitors of the type 1 interferon - major histocompatibility complex class I in skeletal muscle: Secondary screen by immunofluorescence. Further: nearly all actives have a fitted effect of over 70% in size. Conditions: C25cl48 myoblasts, IFN-b induced HLA-ABC immunofluorescence, 24 h, Viability; series mostly up to 49.8 µM. A digest of the protocol:
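Immortalized human myoblasts C25cl48 were stimulated with 4.0 ng/ml IFN-beta and exposed to an 11-point 1:3 compound titration, top 50 uM, for 24 h at 37 C. They were then fixed and immunostained for HLA-ABC, and quantified by laser scanning cytometry.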
Background: qHTS replaces the single test concentration by a dilution series.

Records with an inconclusive call do not appear. Where a call stands in place of a potency, no number is given. The source made the active and inactive calls. The call rests on the fitted dose curve; in most records, active means well fitted inhibition curve with a large enough effect; inconclusive means small, poorly fitted or top-dose-only effect; inactive means no such curve, though single readings can be large or run the other way.
Potency means the concentration at half of the fitted maximal effect.

Regarding `CC1(C)CC[C@]2(NC(=O)C(C)(F)F)CC[C@]3(C)[C@H](C(=O)C=C4[C@@]5(C)C=C(C#N)C(=O)C(C)(C)[C@@H]5CC[C@]43C)[C@@H]2C1`, the Potency is 4.08 µM (active).
With `CC1=C(O)C(=O)C=C2C1=CC=C1[C@@]2(C)CC[C@@]2(C)[C@@H]3C[C@](C)(C(=O)O)CC[C@]3(C)CC[C@]12C`, the Potency was 5.76 µM (active).
The value for `Cc1sc2c(c1C)C(c1ccc(Cl)cc1)=N[C@@H](CC(N)=O)c1nnc(C)n1-2` was “inactive”.
The value for `CC(C)[C@]12O[C@H]1[C@@H]1O[C@]13[C@]1(O[C@H]1C[C@H]1C4=C(CC[C@@]13C)C(=O)OC4)[C@@H]2O` was “inactive”; that for `O=C1/C(=C\c2ccccc2)C[C@@]2(O)[C@H]3Cc4ccc(O)c5c4[C@@]2(CCN3CC2CC2)[C@H]1O5` was 10.2 µM (active); that for `C[C@@H]1O[C@@H](O[C@H]2C[C@@H](O)[C@]3(CO)[C@H]4[C@H](O)C[C@]5(C)[C@@H](C6=CC(=O)OC6)CC[C@]5(O)[C@@H]4CC[C@]3(O)C2)[C@H](O)[C@H](O)[C@H]1O` was “inactive”.
The value for `CC(=O)OC[C@H]1O[C@@H]([S-])[C@H](OC(C)=O)[C@@H](OC(C)=O)[C@@H]1OC(C)=O.CC[PH+](CC)CC.[Au]` was 1.62 µM (active); that for `O=c1[nH]c2ccc(Cl)cc2c(N[C@@H]2CN3CCC2CC3)c1-c1nc2ccccc2[nH]1` was 4.58 µM (active); that for `O=[N+]([O-])/C=C/c1ccc2c(c1)OCO2` was 11.5 µM (active).
Consider `CC(C)(O)/C=C\C(=O)[C@](C)(O)[C@H]1[C@H](O)C[C@]2(C)[C@@H]3CC=C4[C@@H](C=C(O)C(=O)C4(C)C)[C@]3(C)C(=O)C[C@@]12C`, for which the Potency is 16.2 µM (active).
For `CN(C)c1cc2c(cc1Sc1nc3c(N)nccc3n1CCNCC(C)(C)C)OCO2` the value was “inactive”; for `Cc1[nH]ncc1-c1cc2nc([C@@H]3CC4CCN3CC4)[nH]c(=O)c2s1`, “inactive”.
For `CC(C)(C)c1cc(C=C(C#N)C#N)cc(C(C)(C)C)c1O` the value was “inactive”.
The value for `C/C(=C\c1csc(C)n1)[C@@H]1C[C@@H]2O[C@]2(C)CCC[C@H](C)[C@H](O)[C@@H](C)C(=O)C(C)(C)[C@@H](O)CC(=O)O1` was “inactive”; that for `Cc1sc2c(c1C)C(c1ccc(Cl)cc1)=N[C@@H](CC(=O)OC(C)(C)C)c1nnc(C)n1-2` was “inactive”.
As to `CC(C)[C@]12O[C@H]1[C@@H]1O[C@@]13[C@@]1(C)CCC4=C(COC4=O)[C@@H]1C[C@@H]1O[C@@]13C2=O`, the Potency entry is “inactive”.
For `COc1cccc2c1C(=O)c1c(O)c3c(c(O)c1C2=O)C[C@@](O)(C(=O)CO)CC3OC1CC(N2CCOC(OC)C2)C(O)C(C)O1` (stereo not given in full) the value was “inactive”.
Take `CCn1cnc2c(Nc3cccc(Cl)c3)nc(N[C@@H]3CCCC[C@@H]3N)nc21`: the Potency was 25.7 µM (active).
The value for `CC[C@@]1(O)C(=O)OCc2c1cc1n(c2=O)Cc2cc3ccccc3nc2-1` was “inactive”; that for `Cc1sc2c(c1C)C(c1ccc(Cl)cc1)=N[C@@H](CC(=O)Nc1ccc(O)cc1)c1nnc(C)n1-2` was “inactive”.
The value for `C=C(C)[C@@H]1CCC(C)=C[C@H]1c1c(O)cc(CCCCC)cc1O` was 25.7 µM (active); that for `C[C@@H]1O[C@@H](O[C@@H]2C=C3CC[C@@H]4[C@H](CC[C@]5(C)[C@@H](c6ccc(=O)oc6)CC[C@]45O)[C@@]3(C)CC2)[C@H](O)[C@H](O)[C@H]1O` was “inactive”; that for `COC(=O)[C@]12CCC(C)(C)C[C@H]1[C@H]1C(=O)C=C3[C@@]4(C)C=C(C#N)C(=O)C(C)(C)[C@@H]4CC[C@@]3(C)[C@]1(C)CC2` was 3.64 µM (active).
Consider `C/C1=C/C[C@@H](/C(C)=C/c2csc(C)n2)OC(=O)C[C@H](O)C(C)(C)C(=O)[C@H](C)[C@@H](O)[C@@H](C)CCC1`, for which the Potency entry is “inactive”.
Consider `COC(=O)[C@@]12OC[C@]34[C@H]([C@@H](O)[C@@H]1O)[C@@]1(C)CC(=O)C(O)=C(C)[C@@H]1C[C@H]3OC(=O)[C@H](OC(=O)/C=C(\C)C(C)C)[C@@H]24`, for which the Potency result is “inactive”.
